Only some compounds are listed: those with a hit (about 2.6% of all), similar ones and a draw of the others.
PABP1 MLLE inh: blocks PAM2 peptide binding to the PABP1 MLLE domain | GST-MLLE / FITC-PAM2 fluorescence polarization | AID 588489 | P11940 | inhibition, % at 20 µM | actives 0.36% (n = 360,000); in the data active means inhibition above about 35%, passing the limit was not always enough;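 further: plate controls were DMSO wells with GST-MLLE for no effect and wells lacking GST-MLLE protein for full effect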
PABP polyA inh: PABP-poly(A) binding inhibition. calls only at 35 µM. PABP-poly(A) RNA binding, fluorescence polarization. actives 1% (n = 290,000). P11940. AID 2014;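 further: calls also rest on retests at 20 µM and on dose response follow-up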
PHOSPHO1 block: blocks human PHOSPHO1 phosphatase activity. AID 1565. actives 1.1% (n = 290,000). inhibition, % at 13.3 µM. recombinant PHOSPHO1, absorbance phosphatase assay; in the data active means inhibition above about 60%
eIF4H FP inh: inhibitors of RNA binding by human eIF4H | Q15056 | AID 2012 | eIF4H fluorescence polarization binding assay | inhibition, % at 35 µM | actives 0.94% (n = 290,000);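 further: calls also rest on retests at 20 µM and on dose response follow-up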
APOBEC3G inh: APOBEC3G (human) deaminase inhibition; recombinant A3G, ssDNA deamination FAM/TAMRA fluorescence; inhibition, % at 20 µM; actives 0.28% (n = 330,000);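 active means inhibition of at least 40% at 20 µM, with no more than 30% in the related APOBEC3A deaminase screen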;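 further: plate controls were DMSO wells with A3G for no effect and wells lacking A3G enzyme for full effect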
APOBEC3A inh: human APOBEC3A DNA deaminase inhibition; P31941; recombinant A3A, FAM/TAMRA ssDNA deamination fluorescence; inhibition, % at 20 µM; actives 0.41% (n = 330,000); AID 493011;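 active means at least 40% inhibition at 20 µM here, with at most 30% in a related deaminase screen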;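 further: plate controls were A3A with DMSO for no effect and wells lacking A3A enzyme for full effect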
Target sequence (P31941 whole entry, looked up): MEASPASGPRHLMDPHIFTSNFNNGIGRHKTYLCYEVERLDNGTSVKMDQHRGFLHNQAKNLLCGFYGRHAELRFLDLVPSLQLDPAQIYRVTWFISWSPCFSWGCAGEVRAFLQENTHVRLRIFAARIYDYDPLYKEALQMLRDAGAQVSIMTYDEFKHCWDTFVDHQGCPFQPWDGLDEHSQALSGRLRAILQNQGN
Active calls of the source: *; i = inactive; ? = inconclusive; nt = no result given; + = active, no number. Unless noted, how the calls were made is not given here.

SMILES | PABP1 MLLE inh | PABP polyA inh | PHOSPHO1 block | eIF4H FP inh | APOBEC3G inh | APOBEC3A inh
CCN(C(=O)c1coc(=O)c(Br)c1)c1ccc2c(c1)OCO2 | 94 | ? | 74* | ? | 2 | -1
S=C(NCc1ccco1)Nc1ccc(Cl)c(Cl)c1 | 7 | i | 72* | 1 | -1 | -1
O=C(Nc1ccc(N2CCOCC2)nc1)c1ccc(F)cc1 | 3 | i | -9 | 40* | -5 | -2
Cc1cc(C(=O)CSc2nnc(-c3ccccc3)n2-c2ccccc2)c(C)n1-c1ncn[nH]1 | -24 | i | 75* | 2 | -6 | -2
COc1ccc(Cn2c3nc4ccccc4nc3c3c(=O)n(Cc4ccco4)c(C)nc32)cc1 | nt | + | 39 | 54* | nt | nt
O=C(O)Cn1c(O)c(C2=c3ccccc3=NC2=O)sc1=O | 6 | i | 18 | 4 | -1 | 1
COc1cc([C@@H]2[C@H]3CNCC=C3C(C#N)=C(N)C2(C#N)C#N)ccc1OC(C)C | -53 | + | -3 | 73* | 1 | -1
CN(Cc1ccc(Br)s1)C(=O)CNC(=O)c1ccc2c(c1)OCO2 | -3 | nt | nt | nt | 1 | 0
Cc1ccc(/C=N/n2c(C3CCCCC3)n[nH]c2=S)s1 | -75 | i | -4 | -15 | -5 | -5
O=C(OCc1c(-c2ccccc2)ncc2ccccc12)c1ccc(Cl)cc1Cl | 9 | nt | nt | nt | -9 | -1
Cc1csc(=O)n1CCC(=O)OCC(=O)NNC(=O)c1ccc(Cl)cc1 | 45* | nt | nt | nt | -3 | -5
Cc1ccc(S(=O)(=O)NN=Cc2ccco2)cc1 | -52 | nt | nt | nt | nt | nt
CN(c1cccc(NC(=O)Nc2cccc(Cl)c2)c1)S(C)(=O)=O | -13 | i | 22 | 10 | -2 | -1
O=C(CC1N=C2c3ccccc3N=C(SCc3ccc(F)cc3)N2C1=O)NCc1ccco1 (stereo unspecified) | 10 | i | -21 | 28 | -5 | -2
CCOc1cc(NC(=O)C2CC2)c(OCC)cc1NC(=O)c1cccc(F)c1 | 1 | i | 35 | -16 | -4 | -2
Cc1ccnc(NC(=O)c2cc([N+](=O)[O-])cc([N+](=O)[O-])c2)c1 | 7 | i | 65* | 1 | -8 | -1
N#CC1C=Cc2c(ccc3ccccc23)N1C(=O)c1ccccc1 (stereo unspecified) | 1 | nt | nt | nt | nt | nt
COc1ccc(NC(=O)CSc2nnc(-c3ccccc3C)n2N)cc1 | 37* | i | 17 | 0 | -4 | -3
CC(C)C[C@H](N)c1cn([C@@H](CCCCN)C(=O)N2CCNCC2)nn1 | 10 | + | 35 | 16 | -1 | 3
O=C1c2cccc3c([N+](=O)[O-])ccc(c23)C(=O)N1c1nccs1 | 7 | i | 97* | 33 | -5 | 0
CN[C@@H]1[C@H](O)[C@H](NC)[C@H]2O[C@@]3(O)C(=O)C[C@@H](C)O[C@H]3O[C@@H]2[C@H]1O | 4 | i | 14 | 3 | 17 | -2
CCN1C(=O)/C(=C/c2ccc(C)s2)NC1=S | -118 | i | 76* | -9 | -4 | -3
O=C(Nc1cccc2ccccc12)N1CC=CCC1 | -8 | + | 1 | 81* | 2 | 1
O=C(N[C@@H](Cc1ccccc1)C(=O)N1CCN(S(=O)(=O)c2cccc(F)c2)CC1)c1ccco1 | -4 | nt | nt | nt | 2 | 2
O=C(CSc1ccc(-c2ccco2)nn1)c1ccccc1 | 28 | + | -1 | 101* | -4 | 19
SMILES | PABP1 MLLE inh | PABP polyA inh | PHOSPHO1 block | eIF4H FP inh | APOBEC3G inh | APOBEC3A inh
Cc1csc(SCC(=O)c2cc(C)n(Cc3cccs3)c2C)n1 | 24 | i | 91* | 6 | -6 | 1
C/C(=N\N=C1\NC(=O)C(CC(=O)Nc2ccc(Cl)cc2)S1)c1ccco1 (stereo unspecified) | 10 | + | 30 | 50 | -5 | -3
COc1ccccc1OC(C)C(=O)Nc1ccccc1C(=O)NCc1cccnc1 (stereo unspecified) | 13 | i | 36 | 8 | -8 | -4
N#Cc1c(F)cccc1N1CCN(Cc2ccc3c(c2)OCO3)CC1 | 7 | i | 22 | 15 | -1 | 1
CC(=O)N1CCCc2cc(S(=O)(=O)CCC(=O)N3CCN(c4cccc(C)c4)C(C)C3)ccc21 (stereo unspecified) | 2 | i | -9 | -6 | -5 | 0
O=C(/C=C/c1cn(-c2ccccc2)nc1-c1cccnc1)N1CCCC1 | 0 | i | 29 | -2 | nt | nt
COc1ccc(NC(=O)CNC(=O)Cc2cccc3ccccc23)c(OC)c1 | -19 | nt | nt | nt | -7 | -1
O=C(/C(=C/c1ccccc1Cl)c1ccccc1)N1CCOCC1 | -1 | i | -5 | -13 | 0 | 6
Cc1ccc(-c2ccc(/C=N/NC(=S)Nc3ccccc3)o2)cc1[N+](=O)[O-] | 38* | i | -5 | 5 | -11 | -1
COc1ccccc1N1CCN(S(=O)(=O)c2ccc(-n3cnnn3)cc2)CC1 | 10 | i | 28 | 71* | 28 | 3
O=C1CC(c2ccccc2)Sc2nc3ccccc3n21 (stereo unspecified) | -36 | i | 16 | -2 | -14 | 6
CC1Cc2ccccc2N1C(=S)NC(=O)c1ccco1 (stereo unspecified) | 5 | + | 32 | 2.5* | -11 | 0
C#CCSC1=C(C#N)C(c2cccs2)C(C(=O)OCC)=C(C)N1 (stereo unspecified) | 8 | + | -30 | 63* | -7 | 9
Cc1ccc(-c2cc(C(=O)N3CCN(c4ncccn4)CC3)c3ccccc3n2)cc1 | -107 | i | 69* | -6 | -1 | 12
CC1CCN(c2c(NCC3CCC(C(=O)NCCCc4ccccc4)CC3)c(=O)c2=O)CC1 (stereo unspecified) | nt | i | 22 | -5 | -2 | 2
C=CCn1c(C)cc(C(=O)CSc2nc3ccccc3o2)c1C | -14 | + | 13 | 70* | 1 | 2
CCN1CCN(C(=S)c2ccc(Cl)c(Cl)c2)CC1 | 29 | i | 95* | 1 | 10 | -6
CCn1cc(CN2CCCC(CNC(=O)COc3ccccc3OC)C2)c(C)n1 (stereo unspecified) | 12 | i | 13 | 5 | 6 | -1
O=C(Nc1ccc(S(=O)(=O)Nc2nccs2)cc1)c1nn(-c2ccc(F)cc2)ccc1=O | 6 | + | 51 | 80* | 11 | -22
Cc1cc(C(=O)CSc2nnc(-c3ccccc3)n2C)c(C)n1C | 5 | i | 24 | 8 | -6 | -5
O=S(=O)(Nc1cc(Sc2cccc3cccnc23)c(O)c2ccccc12)c1ccccc1 | nt | + | 60* | 75* | nt | nt
CCn1c(SCC(=O)NCc2ccco2)nnc1C1CCCC1 | 9 | i | nt | -9 | -2 | -3
CCCC1CC(C(=O)Nc2ccccc2)C(=O)O1 (stereo unspecified) | -3 | nt | nt | nt | -1 | 0
